# Measured values taken from PubChem BioAssay.
# Values joined by “and” are separate entries in the source; they are usually repeats but may differ in a detail not shown here. Equal values may be shown once. Active and inactive are the calls of the source. Unless noted, the rule behind the calls is not given here. Where a SMILES comes first, the peptide text is derived from it. The star is where a group is joined. Cbz = O=C(OCc1ccccc1)*
# Experiments:
# [1] = sensitizers of A549 cells to miR-34 induction, primary screen, imaging, A549 dox-inducible miR-34, nuclei and caspase counts (AID 1347080;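 active = compounds whose cell count with miR-34 switched on is under 0.7 times the count with it off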); settings: A549 miR-34 inducible, Hoechst nuclei count, 48 h
# [2] = inhibitors of Cryptococcus chitosan production, flow cytometry, Cibacron Brilliant Red staining (AID 1347148); settings: Cryptococcus neoformans chitosan, stronger effect = lower value; at 10 µM unless noted;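 note: compound exposure lasted three days at 37 degrees C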
# [3] = survival rescue of mitochondrial mutant cells in low glucose, primary screen, MELAS cybrids, Rieske KO mouse fibroblasts, CellTiter-Glo (AID 1508586;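 active = mean z-score across replicates of 1.96 or higher in either the MELAS or the Rieske mutant cell line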;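 note: z relative to plate mean and SD of compound and empty wells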)
# [4] = circadian clock period modulators, cell-based, LOPAC library, luminescence reporter (AID 2774); settings: circadian reporter cells, at 7 µM, actives lie on both sides;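 note: values are relative to mean of DMSO wells on each plate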
# [5] = test system: Hepatitis C virus NS3 helicase; test: HCV NS3 helicase inhibitors, primary screen, biochemical, fluorescence polarization, LOPAC1280 library (AID 687035; in the data active = inhibition above about 37%); settings: Purified HCV NS3 helicase, Cy5-dT15 ssDNA binding fluorescence polarization; stronger effect = higher value; concentration not given here
# [6] = Cy5 fluorescence quenching or enhancement artefacts, artefact control for HCV NS3 helicase inhibitor project, biochemical, LOPAC1280 (AID 687037); settings: Cy5-DNA-NS3h complex fluorescence interference counterscreen
# [7] = phospholipid biosynthesis inhibitors in animal cells, primary screen, cell-based, LOPAC library, screen 4 (AID 1347384); settings: phospholipid biosynthesis inhibition screen, at 10 µM
# [8] = viability rescue of complex I mutant cybrids, primary screen, cell-based, galactose medium, ATP luminescence (AID 1645843;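 active = z-score of at least 1.8 in each of two replicates, scored against plate mean and spread of sample wells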;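 note: positive z means more ATP and so rescue of galactose-driven cybrid death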); settings: complex I mutant cybrid cells, 72 h, stronger effect = higher value
# [9] = hESC survival regulators, cell-based (AID 493140); settings: human embryonic stem cell survival screen; stronger effect = higher value;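 note: cells exposed to compounds for four days before counting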
# [10] = liver-stage malaria parasite growth inhibition, primary screen, cell-based, HepG2, luciferase luminescence, HepG2 viability (AID 624349; in the data active = parasite load remaining mostly below about 12%, no sharp cut-off; inactive = mostly above about 10%;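 note: 100% = mean of DMSO negative control wells on the same plate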); settings: P. berghei liver stage in HepG2, luciferase luminescence, concentration not given here; parasite load remaining: stronger effect = lower value; viability: measured here: HepG2 viability without parasites
# [11] = stronger effect = lower value, cell number ratio, induced over uninduced
# [12] = measured here: relative caspase fold change +Dox/-Dox
# [13] = measured here: total cells with miR-34 induction, stronger effect = lower value
# [14] = measured here: total cells without miR-34 induction
# [15] = MELAS cybrid survival, CellTiter-Glo 48 h, stronger effect = higher value
# [16] = Rieske KO mouse fibroblast survival, CellTiter-Glo 72 h
compound,measurement,setting,value
COc1ccc(/C=C/c2cc(O)cc(O)c2)cc1O,fold change,[1]; [11],0.915 (inactive)
same,fold change,[1]; [12],0.703
same,cell count,[1]; [13],5710
same,cell count,[1]; [14],6250
CCCCC[C@H](O)/C=C/[C@H]1CC[C@@H](O)[C@@H]1C/C=C\CCCC(=O)O,fold change,[1]; [11],0.973 (inactive)
same,fold change,[1]; [12],1.34
same,cell count,[1]; [13],5950
same,cell count,[1]; [14],6110
CC(=O)OCOC(=O)CN(CC(=O)OCOC(C)=O)c1ccccc1OCCOc1ccccc1N(CC(=O)OCOC(C)=O)CC(=O)OCOC(C)=O,fold change,[1]; [11],1.04 (inactive) and 0.871 (inactive)
same,fold change,[1]; [12],1.07 and 0.533
same,cell count,[1]; [13],2560 and 5870
same,cell count,[1]; [14],2460 and 6740
same,fold fluorescence,[2],5.04 [at 65.4 µM] (inactive)
same,z-score,[3]; [15],-0.31 (inactive)
same,z-score,[3]; [16],0.894
CC(C)[C@H](NC(=O)OCc1ccccc1)C(=O)N[C@H](C=O)Cc1ccccc1 (Cbz-Val-Phe-aldehyde),period change,[4],-0.095 h (inactive)
same,inhibition,[5],1% (inactive)
same,fluorescence ratio (interference),[6],1.1 (inactive)
same,fold change,[1]; [11],1.08 (inactive) and 0.959 (inactive)
same,fold change,[1]; [12],1.1 and 1.17
same,cell count,[1]; [13],9200 and 4810
same,cell count,[1]; [14],8520 and 5010
same,fold fluorescence,[2],5.31 [at 130.7 µM] (inactive)
same,outcome,[7],inactive
same,z-score,[8],0.52 (inactive)
O=C(O)CCC/C=C\C[C@@H]1[C@@H](/C=C/[C@@H](O)CCc2cccc(C(F)(F)F)c2)[C@H](O)C[C@@H]1O,fold change,[1]; [11],1.01 (inactive)
same,fold change,[1]; [12],1.2
same,cell count,[1]; [13],5710
same,cell count,[1]; [14],5640
CCCCCCCCCCCCCCCC(=O)NC(C)C,fold change,[1]; [11],1.13 (inactive)
same,fold change,[1]; [12],0.996
same,cell count,[1]; [13],6190
same,cell count,[1]; [14],5500
CS(=O)(=O)Nc1ccc([N+](=O)[O-])cc1OC1CCCCC1,fold change,[1]; [11],0.816 (inactive) and 0.974 (inactive)
same,fold change,[1]; [12],1.1 and 1.38
same,cell count,[1]; [13],4510 and 5650
same,cell count,[1]; [14],5530 and 5800
same,fold fluorescence,[2],5.81 [at 159.1 µM] (inactive)
CCCCC[C@H](O)/C=C/C1=C(C/C=C\CCCC(=O)O)C(=O)CC1,survival,[9],130 (inactive)
same,fold change,[1]; [11],0.969 (inactive) and 0.886 (inactive)
same,fold change,[1]; [12],1.57 and 1.52
same,cell count,[1]; [13],6100 and 5600
same,cell count,[1]; [14],6300 and 6320
same,fold fluorescence,[2],3.98 (inactive)
CCCCC(C)(C)[C@H](O)/C=C/[C@H]1[C@H](O)CC(=O)[C@@H]1CCCCCCC(=O)O,fold change,[1]; [11],0.94 (inactive)
same,fold change,[1]; [12],1.17
same,cell count,[1]; [13],5660
same,cell count,[1]; [14],6020
CCCCCCCCC#CCC#CCC#CCCCC(=O)O,survival,[9],97.9 (inactive)
same,fold change,[1]; [11],0.872 (inactive) and 1.12 (inactive)
same,fold change,[1]; [12],1.12 and 0.534
same,cell count,[1]; [13],5490 and 6070
same,cell count,[1]; [14],6300 and 5430
same,fold fluorescence,[2],6.11 (inactive)
C[C@@]1(C2CCCC2)Cc2cc(OCC(=O)O)c(Cl)c(Cl)c2C1=O,period change,[4],0.04 h (inactive)
same,inhibition,[5],-6% (inactive)
same,fluorescence ratio (interference),[6],1 (inactive)
same,fold change,[1]; [11],1.13 (inactive) and 0.909 (inactive)
same,fold change,[1]; [12],0.91 and 1.29
same,cell count,[1]; [13],11200 and 5500
same,cell count,[1]; [14],9900 and 6050
same,fold fluorescence,[2],4.41 [at 140 µM] (inactive)
same,outcome,[7],inactive
same,z-score,[8],0.845 (inactive)
CCCCC(C)(C)[C@H](O)/C=C/[C@@H]1[C@@H](C/C=C\CCCC(=O)O)[C@H](O)C[C@H]1O,fold change,[1]; [11],0.901 (inactive)
same,fold change,[1]; [12],1.73
same,cell count,[1]; [13],5660
same,cell count,[1]; [14],6290
CCN(CC)CCCCCCCCOC(=O)c1cc(OC)c(OC)c(OC)c1,period change,[4],-0.085 h (inactive)
same,inhibition,[5],-4% (inactive)
same,fluorescence ratio (interference),[6],0.9 (inactive)
same,fold change,[1]; [11],1.02 (inactive) and 0.949 (inactive)
same,fold change,[1]; [12],0.695 and 1.09
same,cell count,[1]; [13],8240 and 4880
same,cell count,[1]; [14],8090 and 5140
same,fold fluorescence,[2],8.07 [at 126.4 µM] (inactive)
same,outcome,[7],inactive
same,z-score,[8],-0.285 (inactive)
O=C1NC(O)=NC1(c1ccccc1)c1ccccc1,period change,[4],-0.095 h (inactive)
same,inhibition,[5],-2% (inactive)
same,fluorescence ratio (interference),[6],1.1 (inactive)
same,fold change,[1]; [11],0.966 (inactive) and 0.93 (inactive)
same,fold change,[1]; [12],1.46 and 0.866
same,cell count,[1]; [13],9800 and 7860
same,cell count,[1]; [14],10100 and 8450
same,fold fluorescence,[2],4.71 [at 198.2 µM] (inactive)
same,z-score,[3]; [15],-0.314 (inactive)
same,z-score,[3]; [16],-0.0769
same,z-score,[8],0.26 (inactive)
O=c1[nH]c2cc(C(F)(F)F)ccc2n1-c1cc(C(F)(F)F)ccc1O,period change,[4],-0.3 h (inactive)
same,inhibition,[5],-6% (inactive)
same,fluorescence ratio (interference),[6],0.9 (inactive)
same,fold change,[1]; [11],0.996 (inactive) and 0.985 (inactive)
same,fold change,[1]; [12],0.925 and 0.952
same,cell count,[1]; [13],9130 and 5130
same,cell count,[1]; [14],9180 and 5210
same,fold fluorescence,[2],3.32 [at 138 µM] (inactive)
same,outcome,[7],inactive
same,z-score,[8],0.585 (inactive)
NCCNS(=O)(=O)c1cccc2c(Cl)cccc12,inhibition,[5],-2% (inactive)
same,fluorescence ratio (interference),[6],1 (inactive)
same,fold change,[1]; [11],1.01 (inactive) and 0.93 (inactive)
same,fold change,[1]; [12],0.86 and 1.13
same,cell count,[1]; [13],9070 and 4030
same,cell count,[1]; [14],9000 and 4330
same,fold fluorescence,[2],10.8 [at 175.6 µM] (inactive)
same,outcome,[7],inactive
same,z-score,[8],-0.845 (inactive)
CCCCCCCC(=O)OC[C@H](CO)OC(=O)CCCCCCC,survival,[9],75.3 (inactive)
same,fold change,[1]; [11],1 (inactive) and 1.04 (inactive)
same,fold change,[1]; [12],1.36 and 0.811
same,cell count,[1]; [13],5210 and 5590
same,cell count,[1]; [14],5190 and 5400
same,fold fluorescence,[2],6.5 (inactive)
C=C(C)[C@@H]1CCC(C)=C[C@H]1c1c(O)cc(C)cc1O,fold change,[1]; [11],0.94 (inactive)
same,fold change,[1]; [12],1.01
same,cell count,[1]; [13],5290
same,cell count,[1]; [14],5630
NC(=Nc1ccccc1)NC(=O)c1nc(Cl)c(N)nc1N,period change,[4],-0.435 h (inactive)
same,parasite load remaining,[10],58.8% (inactive)
same,viability,[10],98%
same,inhibition,[5],-2% (inactive)
same,fluorescence ratio (interference),[6],1 (inactive)
same,fold change,[1]; [11],1.04 (inactive) and 0.937 (inactive) and 0.841 (inactive)
same,fold change,[1]; [12],1.01 and 1.25 and 1.03
same,cell count,[1]; [13],5840 and 3000 and 8780
same,cell count,[1]; [14],5620 and 3200 and 10400
same,fold fluorescence,[2],5.89 [at 163.5 µM] (inactive)
same,outcome,[7],inactive
same,z-score,[3]; [15],1.28 (inactive)
same,z-score,[3]; [16],0.859
same,z-score,[8],-0.925 (inactive) and 0.595 (inactive)
